# Test results reported in PubChem BioAssay.
# Where “and” joins values, the source holds several entries; their conditions need not be identical. Equal values may be shown once. For some assays here: Results with a measured potency or affinity are listed apart. Calls of active or inactive are those of the source.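 How the source made its calls, unless noted: active means compounds whose cell count with miR-34 switched on is under 0.7 times the count with it off; inactive means the rest.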
# Assays:
# [1] = target: 6-phosphogluconate dehydrogenase, decarboxylating (Homo sapiens) (UniProt P52209); experiment: inhibition of human phosphogluconate dehydrogenase – biochemical, recombinant enzyme, NADPH absorbance, primary screen (AID 1159550;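 active means at least 20% inhibition of 6-phosphogluconate dehydrogenase activity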); conditions: recombinant 6PGD, NADPH absorbance 341 nm; at 10 µM; stronger effect = higher value
# Chain of 6-phosphogluconate dehydrogenase, decarboxylating (Homo sapiens) (P52209 whole entry, looked up): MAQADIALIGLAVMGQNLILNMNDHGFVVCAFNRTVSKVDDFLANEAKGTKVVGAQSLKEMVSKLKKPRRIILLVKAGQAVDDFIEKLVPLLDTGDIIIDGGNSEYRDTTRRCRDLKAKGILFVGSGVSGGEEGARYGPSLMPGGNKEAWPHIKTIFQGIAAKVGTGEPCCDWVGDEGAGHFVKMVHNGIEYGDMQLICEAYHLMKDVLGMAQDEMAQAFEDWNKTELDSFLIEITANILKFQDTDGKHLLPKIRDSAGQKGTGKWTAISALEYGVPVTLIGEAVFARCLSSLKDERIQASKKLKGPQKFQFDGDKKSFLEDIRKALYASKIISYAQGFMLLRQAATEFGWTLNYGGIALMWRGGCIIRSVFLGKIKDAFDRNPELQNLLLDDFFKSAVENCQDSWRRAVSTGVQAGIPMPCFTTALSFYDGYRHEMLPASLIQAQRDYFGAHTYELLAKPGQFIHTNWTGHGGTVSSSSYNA
# [2] = EMT-state selective cytotoxicity in co-culture – imaging, PC-3E GFP, TEM4-18 mCherry, primary screen (AID 1345086;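 active means compounds killing one labelled cell type while sparing the other, by normalised counts and ratio limits, not self-fluorescent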;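 on all read-outs here: cells exposed to compound for 72 h before imaging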;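 on red/green cell ratio (normalised): normalised mesenchymal count divided by normalised epithelial count so high means epithelial killing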); conditions: PC-3E GFP / TEM4-18 mCherry co-culture, imaging cell counts, at 1 µM; for red/green cell ratio (normalised): actives lie on both sides, counts scaled to control wells, 1 = unselective
# [3] = viability loss with induced miR-34 in A549 – imaging, A549 dox-inducible miR-34, nuclei and caspase counts, primary screen (AID 1347080); conditions: A549 miR-34 inducible, Hoechst nuclei count, 48 h
# [4] = blockers of polyQ-driven CASP3 activation – cell-based (AID 1583); conditions: polyglutamine-induced caspase-3 activation, cell assay; stronger effect = higher value;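 tested at 10 µM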
# [5] = yeast 75Q aggregation reduction – 75Q-TubU reporter (AID 1593); conditions: Yeast 75Q polyglutamine aggregation reporter
# [6] = restoration of touch response, mutant HTT neurons – whole organism, C. elegans mechanosensory neurons, N-terminal huntingtin (AID 1599); conditions: C. elegans polyQ-huntingtin mechanosensory neurons, stronger effect = higher value
# [7] = blockers of cytochrome c efflux from mitochondria – biochemical, purified mitochondria (AID 1603); conditions: stronger effect = lower value;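 further: mouse liver mitochondria challenged with calcium chloride; signal normalized to the plate average as 100%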
# [8] = polyglutamine aggregate formation blockers (AID 1604); conditions: polyglutamine-induced protein aggregation inhibition assay; stronger effect = higher value; tested at 2.5 µM
# [9] = glutamate transport activators, MN-1 cells, MN-1 cell line (AID 1612); conditions: MN-1 motor neuron cells, stronger effect = higher value;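 further: tested at 1 µM final; 0% = mean of DMSO vehicle wells on each plate; positive means more glutamate uptake than control and negative means less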
# [10] = GFP-Q80 aggregate reduction, neuronal-like cells, cell-based, NGF-treated PC12, GFPQ80 (AID 1614); conditions: PC12 NGF-treated GFP-polyQ80 inclusion reduction;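 further: lower means fewer inclusions and 0 means no inclusions at all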
# [11] = 75Q-TubH aggregate inhibition, S. cerevisiae, yeast (AID 1616); conditions: S. cerevisiae 75Q-TubH polyglutamine aggregation suppression; stronger effect = higher value
# [12] = P. berghei load reduction in hepatocytes – cell-based, HepG2, luciferase luminescence, HepG2 viability, primary screen (AID 624349; in the data active means parasite load remaining mostly below about 12%, no sharp cut-off; inactive means mostly above about 10%;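 further: 100% = mean of DMSO negative control wells on the same plate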); conditions: P. berghei liver stage in HepG2, luciferase luminescence, concentration not given here; parasite load remaining: stronger effect = lower value; viability: measured here: HepG2 viability without parasites
# [13] = MELAS cybrid and Rieske KO viability enhancers – cell-based, MELAS cybrids, Rieske KO mouse fibroblasts, CellTiter-Glo, primary screen (AID 1508586;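 active means mean z-score across replicates of 1.96 or higher in either the MELAS or the Rieske mutant cell line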;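 further: z relative to plate mean and SD of compound and empty wells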); conditions: low glucose
# [14] = target: Mitogen-activated protein kinase 7 (Homo sapiens) (UniProt Q13164); experiment: Gal4-ERK5 driven luciferase induction – cell-based, HTS, primary screen (AID 1508626;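 active means luciferase signal above three times the same-plate solvent-only control wells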;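 further: luciferase driven by Gal4-ERK5 fusion binding five Gal4 sites before minimal TATA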); conditions: HeLa Gal4-ERK5 transactivation, 18 h, at 5 µM, stronger effect = higher value
# Chain of Mitogen-activated protein kinase 7 (Homo sapiens) (Q13164 whole entry, looked up, the tested form may be a part): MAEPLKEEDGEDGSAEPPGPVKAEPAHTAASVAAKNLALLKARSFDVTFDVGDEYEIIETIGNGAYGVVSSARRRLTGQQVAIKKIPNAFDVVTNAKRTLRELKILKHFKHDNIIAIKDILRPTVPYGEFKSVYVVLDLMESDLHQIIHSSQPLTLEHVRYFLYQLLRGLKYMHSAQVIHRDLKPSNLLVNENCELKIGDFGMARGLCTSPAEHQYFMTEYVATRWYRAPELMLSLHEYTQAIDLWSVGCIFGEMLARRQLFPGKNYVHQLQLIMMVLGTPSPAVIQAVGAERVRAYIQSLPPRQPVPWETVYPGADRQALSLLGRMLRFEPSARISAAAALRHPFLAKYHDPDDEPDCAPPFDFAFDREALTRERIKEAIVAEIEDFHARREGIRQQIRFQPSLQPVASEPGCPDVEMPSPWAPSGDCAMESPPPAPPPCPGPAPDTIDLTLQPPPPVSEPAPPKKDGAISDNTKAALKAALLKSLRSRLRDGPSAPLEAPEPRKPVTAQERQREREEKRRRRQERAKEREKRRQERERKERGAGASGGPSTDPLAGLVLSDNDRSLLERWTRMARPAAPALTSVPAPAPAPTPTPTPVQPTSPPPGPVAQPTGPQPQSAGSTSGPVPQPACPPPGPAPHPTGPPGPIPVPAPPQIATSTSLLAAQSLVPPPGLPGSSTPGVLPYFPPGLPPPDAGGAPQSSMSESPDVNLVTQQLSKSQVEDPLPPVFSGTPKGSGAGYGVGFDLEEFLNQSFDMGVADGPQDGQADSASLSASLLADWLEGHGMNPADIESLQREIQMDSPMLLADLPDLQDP
# [15] = galactose survival enhancers in mitochondrial complex I cybrids – cell-based, galactose medium, ATP luminescence, primary screen (AID 1645843;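 active means z-score of at least 1.8 in each of two replicates, scored against plate mean and spread of sample wells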;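 further: positive z means more ATP and so rescue of galactose-driven cybrid death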); conditions: complex I mutant cybrid cells, 72 h, stronger effect = higher value
# [16] = compounds altering circadian rhythm period length – cell-based, LOPAC library, luminescence reporter (AID 2774; call rule not given here;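 further: values are relative to mean of DMSO wells on each plate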); conditions: circadian reporter cells, at 7 µM, actives lie on both sides
# [17] = system: Hepatitis C virus NS3 helicase; experiment: blockers of NS3h binding to ssDNA – biochemical, fluorescence polarization, LOPAC1280 library, primary screen (AID 687035; in the data active means inhibition above about 37%); conditions: Purified HCV NS3 helicase, Cy5-dT15 ssDNA binding fluorescence polarization; stronger effect = higher value; concentration not given here
# [18] = compounds altering Cy5-DNA-NS3h complex signal – biochemical, LOPAC1280, artefact control for HCV NS3 helicase inhibitor project (AID 687037; call rule not given here); conditions: Cy5-DNA-NS3h complex fluorescence interference counterscreen
# [19] = blockers of cellular phospholipid synthesis – cell-based, LOPAC library, screen 4, primary screen (AID 1347384; call rule not given here); conditions: animal cells, phospholipid biosynthesis inhibition screen; at 10 µM
# [20] = measured here: epithelial PC-3E GFP cell survival
# [21] = measured here: mesenchymal TEM4-18 mCherry cell survival
# [22] = stronger effect = lower value, cell number ratio, induced over uninduced
# [23] = measured here: relative caspase fold change +Dox/-Dox
# [24] = measured here: total cells with miR-34 induction, stronger effect = lower value
# [25] = measured here: total cells without miR-34 induction
# [26] = MELAS cybrid survival, CellTiter-Glo 48 h, stronger effect = higher value
# [27] = Rieske KO mouse fibroblast survival, CellTiter-Glo 72 h
compound,measurement,setting,value
CC(=O)[C@@]1(O)CCC2C3CCC4=CC(=O)CC[C@]4(C)C3CC[C@@]21C (some centres not stated),inhibition,[1],7.07% (inactive)
same,red/green cell ratio (normalised),[2],0.98 (inactive)
same,normalised cell number,[2]; [20],0.94
same,normalised cell number,[2]; [21],0.92
same,fold change,[3]; [22],0.883 (inactive)
same,fold change,[3]; [23],0.857
same,cell count,[3]; [24],7810
same,cell count,[3]; [25],8840
CC[C@H]1OC(=O)[C@H](C)[C@@H](O[C@H]2C[C@@](C)(OC)[C@@H](O)[C@H](C)O2)[C@H](C)[C@@H](O[C@@H]2O[C@H](C)C[C@H](N(C)C)[C@H]2O)[C@](C)(O)C[C@@H](C)C(=O)[C@H](C)[C@@H](O)[C@]1(C)O,inhibition,[4],-6% and 7.62% and 29.3%
same,score,[5],1 and 1.46 and 0.46
same,rescue above control,[6],2.19 and 2 and 0.57
same,cytochrome c release ratio,[7],1.13 and 0.65 and 0.96
same,inhibition of aggregation,[8],76.2% and 28.2% and 15.7%
same,glutamate uptake change,[9],-4.4% and 1.02% and 35.1%
same,inclusion score,[10],2
same,aggregation suppression score,[11],0.915 and 1.27 and 0.716
same,parasite load remaining,[12],44.8% (inactive) and 99.9% (inactive) and 62.2% (inactive)
same,viability,[12],44.6% and 74.8% and 115%
same,inhibition,[1],2.57% (inactive) and -12% (inactive)
same,red/green cell ratio (normalised),[2],1.08 (inactive) and 0.76 (inactive)
same,normalised cell number,[2]; [20],0.96 and 0.98
same,normalised cell number,[2]; [21],1.03 and 0.74
same,fold change,[3]; [22],0.923 (inactive) and 0.889 (inactive) and 0.914 (inactive)
same,fold change,[3]; [23],0.947 and 1.27 and 1.04
same,cell count,[3]; [24],7930 and 8750 and 10800
same,cell count,[3]; [25],8590 and 9850 and 11800
same,z-score,[13]; [26],-0.415 (inactive)
same,z-score,[13]; [27],-0.471
same,luciferase signal,[14],60 AU (inactive)
COc1cc2c(cc1OC)[C@@H]1C(=O)c3ccc4c(c3O[C@@H]1CO2)C=CC(C)(C)O4,inhibition,[1],-0.416% (inactive)
same,red/green cell ratio (normalised),[2],0.71 (inactive)
same,normalised cell number,[2]; [20],0.9
same,normalised cell number,[2]; [21],0.64
same,luciferase signal,[14],44 AU (inactive)
NC[C@H]1O[C@H](O[C@H]2[C@H](O)[C@@H](O[C@H]3O[C@H](CO)[C@@H](O)[C@H](N)[C@H]3O)[C@H](N)C[C@@H]2N)[C@H](N)C[C@@H]1O,parasite load remaining,[12],155% (inactive) and 39.4% (inactive) and 27.1% (inactive)
same,viability,[12],107% and 98% and 71.5%
same,inhibition,[1],-0.0775% (inactive)
same,red/green cell ratio (normalised),[2],1.17 (inactive)
same,normalised cell number,[2]; [20],0.88
same,normalised cell number,[2]; [21],1.03
same,fold change,[3]; [22],0.865 (inactive) and 0.994 (inactive) and 0.887 (inactive)
same,fold change,[3]; [23],1.22 and 2.22 and 1.69
same,cell count,[3]; [24],8760 and 12000 and 9090
same,cell count,[3]; [25],10100 and 12100 and 10300
same,z-score,[13]; [26],0.333 (inactive) and -0.0714 (inactive)
same,z-score,[13]; [27],0.434 and -0.898
same,luciferase signal,[14],84 AU (inactive)
same,z-score,[15],0.605 (inactive)
c1coc(CNc2ncnc3nc[nH]c23)c1,inhibition,[4],6.38%
same,score,[5],1.14
same,rescue above control,[6],19.9
same,cytochrome c release ratio,[7],1.1
same,inhibition of aggregation,[8],68.2%
same,glutamate uptake change,[9],-3.65%
same,inclusion score,[10],2
same,aggregation suppression score,[11],0.807
same,parasite load remaining,[12],122% (inactive) and 193% (inactive)
same,viability,[12],98% and 74%
same,inhibition,[1],6.86% (inactive)
same,red/green cell ratio (normalised),[2],1.01 (inactive)
same,normalised cell number,[2]; [20],1.05
same,normalised cell number,[2]; [21],1.07
same,fold change,[3]; [22],1.04 (inactive) and 1.1 (inactive)
same,fold change,[3]; [23],0.935 and 0.585
same,cell count,[3]; [24],8620 and 8070
same,cell count,[3]; [25],8250 and 7310
same,z-score,[13]; [26],-0.185 (inactive) and -0.0285 (inactive)
same,z-score,[13]; [27],-0.0997 and -0.188
same,luciferase signal,[14],84 AU (inactive)
COc1cc(O)c2c(c1)C(=O)c1cc(C)cc(O)c1C2=O,inhibition,[1],36.5% (active)
same,red/green cell ratio (normalised),[2],1 (inactive)
same,normalised cell number,[2]; [20],1
same,normalised cell number,[2]; [21],1.01
same,fold change,[3]; [22],0.975 (inactive)
same,fold change,[3]; [23],0.792
same,cell count,[3]; [24],9920
same,cell count,[3]; [25],10200
same,z-score,[13]; [26],-0.364 (inactive)
same,z-score,[13]; [27],0.659
same,luciferase signal,[14],212 AU (inactive)
O=C1C[C@@H](c2ccc(O)cc2)Oc2cc(O)cc(O)c21,inhibition,[4],11.6%
same,score,[5],1.28
same,rescue above control,[6],-15.8
same,cytochrome c release ratio,[7],1.08
same,inhibition of aggregation,[8],57.7%
same,glutamate uptake change,[9],9.95%
same,inclusion score,[10],2
same,aggregation suppression score,[11],1.04
same,inhibition,[1],-3.37% (inactive)
same,red/green cell ratio (normalised),[2],1.16 (inactive)
same,normalised cell number,[2]; [20],0.96
same,normalised cell number,[2]; [21],1.12
same,luciferase signal,[14],40 AU (inactive)
Nc1ccc(S(=O)(=O)Nc2ncccn2)cc1,inhibition,[4],-24.3%
same,score,[5],0.99
same,rescue above control,[6],-2.17
same,cytochrome c release ratio,[7],1.47
same,inhibition of aggregation,[8],53.9%
same,glutamate uptake change,[9],-2.67%
same,inclusion score,[10],2
same,aggregation suppression score,[11],0.995
same,inhibition,[1],5.23% (inactive)
same,red/green cell ratio (normalised),[2],1.41 (inactive)
same,normalised cell number,[2]; [20],0.84
same,normalised cell number,[2]; [21],1.19
same,z-score,[13]; [26],-0.222 (inactive) and 0.26 (inactive) and -0.566 (inactive)
same,z-score,[13]; [27],0.689 and 0.071 and -1.27
same,luciferase signal,[14],40 AU (inactive)
same,z-score,[15],-0.065 (inactive)
C[N+](C)(C)CCO,inhibition,[4],2.29%
same,score,[5],1.21
same,rescue above control,[6],0.45
same,cytochrome c release ratio,[7],1.11
same,inhibition of aggregation,[8],51.5%
same,glutamate uptake change,[9],11.9%
same,inclusion score,[10],2
same,aggregation suppression score,[11],1.39
same,period change,[16],-0.015 h (inactive)
same,parasite load remaining,[12],151% (inactive) and 49.7% (inactive)
same,viability,[12],89.2% and 117%
same,inhibition,[17],-3% (inactive)
same,fluorescence ratio (interference),[18],1 (inactive)
same,inhibition,[1],2.82% (inactive)
same,red/green cell ratio (normalised),[2],1.11 (inactive)
same,normalised cell number,[2]; [20],1.16
same,normalised cell number,[2]; [21],1.3
same,fold change,[3]; [22],1.01 (inactive) and 0.882 (inactive) and 0.829 (inactive)
same,fold change,[3]; [23],2.28 and 1.39 and 4.39
same,cell count,[3]; [24],9630 and 8510 and 11000
same,cell count,[3]; [25],9520 and 9640 and 13300
same,outcome,[19],inactive
same,z-score,[13]; [26],-0.228 (inactive)
same,z-score,[13]; [27],-0.171
same,luciferase signal,[14],200 AU (inactive)
same,z-score,[15],0.51 (inactive)
O=C(/C=C/C=C/c1ccc2c(c1)OCO2)N1CCCCC1,inhibition,[4],-11.5%
same,score,[5],0.85
same,rescue above control,[6],3.18
same,cytochrome c release ratio,[7],0.68
same,inhibition of aggregation,[8],51%
same,glutamate uptake change,[9],10.6%
same,inclusion score,[10],2
same,aggregation suppression score,[11],0.367
same,inhibition,[1],0.86% (inactive)
same,red/green cell ratio (normalised),[2],0.95 (inactive)
same,normalised cell number,[2]; [20],1.26
same,normalised cell number,[2]; [21],1.2
same,fold change,[3]; [22],0.898 (inactive) and 0.941 (inactive)
same,fold change,[3]; [23],1.07 and 2.41
same,cell count,[3]; [24],7720 and 10400
same,cell count,[3]; [25],8590 and 11100
same,luciferase signal,[14],80 AU (inactive)
